Measurements taken from PubChem BioAssay (Tox21).
Results filed as inconclusive are left out. Where a call stands in place of a potency, no number is given. Activity calls are given as the source filed them. Calls follow the shape of the dose curve; as a rule, active = well fitted cell-killing curve with a large enough effect in the repeat runs; inconclusive = weak or mixed curves, or effect the other way; inactive = flat fitted curve, though single readings scatter.

Experiments:
[1] = cAMP Responsive Elements (CRE) small molecule antagonists, cell-based qHTS assay: qHTS cell viability counter screen (AID 2060913); also: nearly all actives have a fitted effect of over 40% in size
Method in brief: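 Cytotoxicity read in the same wells as the CRE-bla HEK293T antagonist assay: after 3 h compound with 0.25 uM NKH477 final and 2 h beta-lactamase substrate, CellTiter-Glo luminescence measured.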

[2] = cAMP Responsive Elements (CRE) small molecule agonists, cell-based qHTS assay: qHTS cell viability counter screen (AID 2060914);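 also: viability read after 3 h of compound exposure; nearly all actives have a fitted effect of over 50% in size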
Method in brief: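 HEK 293T CRE-bla; DMEM + 10% dialyzed FBS, 25 mM HEPES; 18 h pre-incubation; compound 3 h, 37 °C/5% CO2; CellTiter-Glo added after reporter read; luminescence after 30 min RT.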

With `CN1CCN(Cc2cc(-c3ccc4[nH]c(=O)oc4c3)co2)[C@@H](c2ccc(F)cc2)C1` the Potency [1] was “inactive” and the Potency [2] was “inactive”.

For `CC(C)=CCOC(=O)c1ccccc1`, the Potency [1] was “inactive” and the Potency [2] was “inactive”.

In the case of `CCN[C@@H]1C[C@H](N)[C@@H](OC2OC(CN)=CCC2N)[C@H](O)[C@H]1O[C@H]1OC[C@](C)(O)[C@H](NC)[C@H]1O` (stereo partly drawn), the viability change, negative = cytotoxic [1] is reported as 1.22% [at 0.349 µM] (inactive) and the activity change, negative = cytotoxicity [2] is reported as 3.46% [at 0.349 µM] (inactive).

In the case of `CCO[Si](C)(C)OCC`, the Potency [1] is reported as “inactive” and the Potency [2] is reported as “inactive”.

In the case of `CCOC(=O)c1ccc(I)cc1`, the Potency [1] is reported as “inactive” and the Potency [2] is reported as “inactive”.

With `CCCCC(CC)COP(=O)(O)O` (stereo not drawn) the Potency [1] was “inactive” and the Potency [2] was “inactive”.

In the case of `C/C=C1/C(=O)C[C@H]2[C@@H]3CCC4=CC(=O)CC[C@]4(C)[C@H]3CC[C@]12C`, the Potency [1] is reported as “inactive” and the Potency [2] is reported as “inactive”.

In the case of `C=CCOc1c(Br)cc(Br)cc1Br`, the Potency [1] is reported as “inactive” and the Potency [2] is reported as “inactive”.

For `CC(C)=CCC/C(C)=C/C(=O)O`, the Potency [1] was “inactive” and the Potency [2] was “inactive”.

For `CCOCC(=O)O`, the Potency [1] was “inactive” and the Potency [2] was “inactive”.

For `CCc1cccc(CC)c1`, the Potency [1] was “inactive” and the Potency [2] was “inactive”.

In the case of `COc1cc(S(N)(=O)=O)cc(C(=O)O)c1OC`, the Potency [1] is reported as “inactive” and the Potency [2] is reported as “inactive”.

In the case of `CC(C)(C)NCCNC(C)(C)C`, the Potency [1] is reported as “inactive” and the Potency [2] is reported as “inactive”.

For `CC(Cc1cccc(C(F)(F)F)c1)NCCOC(=O)c1ccccc1` (stereo not drawn), the Potency [1] was “inactive” and the Potency [2] was “inactive”.

With `CCCC(C)C(=O)O` (stereo not drawn) the Potency [1] was “inactive” and the Potency [2] was “inactive”.

In the case of `CCO[Si](CCC1CCC2OC2C1)(OCC)OCC` (stereo not drawn), the Potency [1] is reported as “inactive” and the Potency [2] is reported as “inactive”.

For `CCCCOCC(C)O` (stereo not drawn), the Potency [1] was “inactive” and the Potency [2] was “inactive”.

With `O=[N+]([O-])c1ccc(O)cc1` the Potency [1] was “inactive” and the Potency [2] was “inactive”.

For `CC(=O)Oc1cccc2c1C(=O)c1c(OC(C)=O)cc(C(=O)O)cc1C2=O`, the Potency [1] was “inactive” and the Potency [2] was “inactive”.
